Reference: the supplement of paper PMC12669032

Assays:
Assay in all cases: growth AUC relative to DMSO control (median of replicates) (fraction); higher = more growth (less inhibition), active = hit call of the paper
Conditions in all cases: 20 µM; 24 h;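 active = AUC reduced over 20% with Padj below 0.05 in at least 2 of 3 replicates; inactive = otherwise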
Akkermansia muciniphila = test system: Akkermansia muciniphila
Method in brief: (§1)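 Area under the growth curve was normalised to the plate median of solvent-only wells, or to row and column medians on the industrial chemical plate. Growth curves came from anaerobic gut bacterial monocultures in mGAM at 37 °C, seeded at OD600 0.05 with 20 µM compound (1% DMSO), and read at OD600 hourly for 24 h with the minimum OD set to 0. The value is the median of three biological replicates grown on separate days.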

Bacteroides caccae = test system: Bacteroides caccae
Method in brief: as §1

Bacteroides clarus = test system: Bacteroides clarus
Method in brief: as §1

Bacteroides dorei = test system: Bacteroides dorei
Method in brief: as §1

Bacteroides stercoris = test system: Bacteroides stercoris
Method in brief: as §1

[1] = test system: Bacteroides thetaiotaomicron
Method in brief: as §1

Bacteroides uniformis = test system: Bacteroides uniformis
Method in brief: as §1

[2] = test system: Bifidobacterium longum subsp. longum
Method in brief: as §1

Clostridium difficile = test system: Clostridium difficile
Method in brief: as §1

Collinsella aerofaciens = test system: Collinsella aerofaciens
Method in brief: as §1

Measured: growth AUC

CCCN(CC1CC1)c1c([N+](=O)[O-])cc(C(F)(F)F)cc1[N+](=O)[O-]
inactive: Akkermansia muciniphila 1.35 | Bacteroides caccae 0.93 | Bacteroides clarus 1.03 | Bacteroides dorei 0.953 | Bacteroides stercoris 1.42 | [1] 1 | Bacteroides uniformis 1.03 | [2] 1.03 | Clostridium difficile 0.979 | Collinsella aerofaciens 0.955

CC(Cc1ccc(C(C)(C)C)cc1)CN1C[C@@H](C)O[C@@H](C)C1 (stereo not given in full)
inactive: Akkermansia muciniphila 1.04 | Bacteroides caccae 1.03 | Bacteroides clarus 0.974 | Bacteroides dorei 1.01 | Bacteroides stercoris 1.07 | [1] 0.996 | Bacteroides uniformis 1.05 | [2] 0.992 | Clostridium difficile 1.02 | Collinsella aerofaciens 1

ClC1C(Cl)C(Cl)C(Cl)C(Cl)C1Cl (mixture of isomers)
inactive: Akkermansia muciniphila 0.921 | Bacteroides caccae 0.981 | Bacteroides clarus 0.932 | Bacteroides dorei 1.01 | Bacteroides stercoris 0.826 | [1] 0.986 | Bacteroides uniformis 0.916 | [2] 0.921 | Clostridium difficile 0.982 | Collinsella aerofaciens 1

CCCCC(CC)COC(=O)c1ccccc1C(=O)OCC(CC)CCCC (stereo not given)
inactive: Akkermansia muciniphila 1.03 | Bacteroides caccae 0.989 | Bacteroides clarus 0.993 | Bacteroides dorei 0.963 | Bacteroides stercoris 0.898 | [1] 0.993 | Bacteroides uniformis 1.03 | [2] 0.984 | Clostridium difficile 0.977 | Collinsella aerofaciens 0.888

Oc1cc(Cl)c(Cl)cc1Cl
inactive: Akkermansia muciniphila 0.97 | Bacteroides caccae 0.934 | Bacteroides clarus 0.945 | Bacteroides dorei 0.936 | Bacteroides stercoris 0.913 | [1] 0.986 | Bacteroides uniformis 0.992 | [2] 1.02 | Clostridium difficile 0.929 | Collinsella aerofaciens 0.922

COCC(=O)N(c1c(C)cccc1C)[C@@H](C)C(=O)OC
inactive: Akkermansia muciniphila 1.19 | Bacteroides caccae 0.953 | Bacteroides clarus 0.968 | Bacteroides dorei 0.922 | Bacteroides stercoris 1 | [1] 1.04 | Bacteroides uniformis 0.981 | [2] 1.04 | Clostridium difficile 1.04 | Collinsella aerofaciens 0.973

CON(C)C(=O)Nc1ccc(Cl)c(Cl)c1
inactive: Akkermansia muciniphila 0.949 | Bacteroides caccae 1.05 | Bacteroides clarus 1 | Bacteroides dorei 1.04 | Bacteroides stercoris 0.954 | [1] 1 | Bacteroides uniformis 1 | [2] 0.953 | Clostridium difficile 0.999 | Collinsella aerofaciens 1.06

O=S(=O)(c1ccccc1)c1ccccc1
inactive: Akkermansia muciniphila 0.901 | Bacteroides caccae 0.966 | Bacteroides clarus 1.01 | Bacteroides dorei 0.993 | Bacteroides stercoris 1.03 | [1] 0.997 | Bacteroides uniformis 0.982 | [2] 1.01 | Clostridium difficile 1.02 | Collinsella aerofaciens 0.964

O=C(Nc1ccc(F)cc1F)c1cccnc1Oc1cccc(C(F)(F)F)c1
inactive: Akkermansia muciniphila 0.947 | Bacteroides caccae 0.929 | Bacteroides clarus 0.965 | Bacteroides dorei 0.882 | Bacteroides stercoris 0.924 | [1] 0.966 | Bacteroides uniformis 1.01 | [2] 1 | Clostridium difficile 0.977 | Collinsella aerofaciens 0.946

CC(=NCc1ccc(Cl)nc1)NC#N
inactive: Akkermansia muciniphila 1.01 | Bacteroides caccae 1.02 | Bacteroides clarus 1.05 | Bacteroides dorei 1.04 | Bacteroides stercoris 1.1 | [1] 0.99 | Bacteroides uniformis 1.03 | [2] 1.02 | Clostridium difficile 1.03 | Collinsella aerofaciens 1.02

O=S(=O)(c1ccc(Cl)cc1)c1cc(Cl)c(Cl)cc1Cl
inactive: Akkermansia muciniphila 1.07 | Bacteroides caccae 0.921 | Bacteroides clarus 0.935 | Bacteroides dorei 0.91 | Bacteroides stercoris 0.931 | [1] 0.952 | Bacteroides uniformis 0.903 | [2] 1.04 | Clostridium difficile 0.963 | Collinsella aerofaciens 0.945

CN(C)C1CSSSC1.O=C(O)C(=O)O
inactive: Akkermansia muciniphila 0.941 | Bacteroides caccae 0.98 | Bacteroides clarus 0.974 | Bacteroides dorei 1.17 | Bacteroides stercoris 0.905 | [1] 1.07 | Bacteroides uniformis 1.23 | [2] 0.964 | Clostridium difficile 1.05 | Collinsella aerofaciens 1.03

COc1ncc(F)c2nc(S(=O)(=O)Nc3c(F)cccc3F)nn12
inactive: Akkermansia muciniphila 0.991 | Bacteroides caccae 1.02 | Bacteroides clarus 0.985 | Bacteroides dorei 1.01 | Bacteroides stercoris 1.13 | [1] 0.974 | Bacteroides uniformis 1 | [2] 1.01 | Clostridium difficile 0.994 | Collinsella aerofaciens 1.01

CCOC(=O)CC(SP(=S)(OC)OC)C(=O)OCC (stereo not given)
inactive: Akkermansia muciniphila 1.13 | Bacteroides caccae 0.953 | Bacteroides clarus 1 | Bacteroides dorei 0.881 | Bacteroides stercoris 0.982 | [1] 0.977 | Bacteroides uniformis 0.965 | [2] 1.09 | Clostridium difficile 0.845 | Collinsella aerofaciens 0.955
